Insulin prom up = insulin promoter activators in MIN6 cells, imaging, high-content screening, mouse beta cells; MIN6 insulin promoter-GFP reporter; stronger effect = higher value; z-score at 5 µM; 190,000 compounds, 0.3% hits;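 active = z-score above 3 at 5 µM with at least 500 cells counted in the well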
INS promoter inh = inhibitors of insulin promoter-driven GFP, primary screen, imaging, TRM-6 cells (human fetal islet line), eGFP reporter, cell count | inhibition, % at 2 µM | 130,000 compounds, 0.9% hits | AID 1273, 2008 | reporter expression induced with tamoxifen;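 active = inhibition above the mean plus 3 SD, with well images judged a real hit on visual review, cut at about 60% in these data, passing the limit was not always enough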
Lmaj promast = Leishmania major promastigote growth inhibition, primary screen. Leishmania major promastigotes, resazurin fluorescence viability. inhibition, % at 10 µM. 200,000 compounds, 9% hits. AID 1063, 2008; in the data active = inhibition above about 50%;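 note: promastigotes grown with compound for 44 hours at 28 °C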
HCT116 PTEN-null = growth suppression of PTEN-null HCT116, primary screen, cell-based, CellTiter-Glo; viability, % at 10 µM; AID 827, 2007; 140,000 compounds, 1.2% hits; HCT116 PTEN-null viability, 60 h; stronger effect = lower value;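 active = viability at or below a set limit, 4 SD under the median of all tested compounds, cut at about 3.7% in these data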;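 note: PTEN knockout HCT116 line with beta catenin targeted HCT116 as companion control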
Autophagy mod = autophagy modulators in MEF cells, primary screen, imaging, high-content, MEF GFP-LC3; MEF GFP-LC3 puncta imaging; test concentration mostly 10 µM; calls only at 10 µM (by protocol); 190,000 compounds, 0.98% hits; AID 463193, 2010;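 active = percentage of spot-positive cells more than 3 SD above its plate mean, without a fluorescence outlier flag or 80% toxicity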
bCat KO growth = primary screen for growth suppressors in beta-catenin knockout HCT116 cells (colon tumor, human) | HCT116 beta-catenin knockout viability, CellTiter-Glo, 60 h; stronger effect = lower value | 140,000 compounds, 1.5% hits | viability, % at 10 µM;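 active = viability at or under a set limit, the compound median less 4 SD, cut at about 6% in these data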
Of the large screens only hits and unclear results are named; the others gave an inactive call. The list is not random: actives were taken first. Their share in the collection is about 9.6%.

CCN1CCN(Cc2nc3c(c(=O)n(C)c(=O)n3C)n2Cc2cccc3ccccc23)CC1	Lmaj promast 92
Cc1ccc2[nH]c3c(=O)n(N)c(C)nc3c2c1	INS promoter inh 93.8 (no result: HCT116 PTEN-null, bCat KO growth)
Cc1ccc2nc(-c3ccc(NC(=S)NC4CC(C)(C)NC(C)(C)C4)cc3)sc2c1	Lmaj promast 98 (no result: INS promoter inh, HCT116 PTEN-null, bCat KO growth)
CCCSc1cc(=O)n(-c2ccccc2)nc1C(=O)OCC	none
CCSc1nnc(NC(=O)C2Cc3ccccc3CN2S(=O)(=O)CC)s1 (centres undefined)	none
CC(C)(C)NC(=O)COc1ccc(CNCc2ccccn2)cc1	none (no result: Insulin prom up, HCT116 PTEN-null, bCat KO growth)
COc1cccc(Oc2ccc(C(F)(F)F)cc2N)c1	none (no result: INS promoter inh)
CCOC(=O)CC1Sc2ccccc2NC1=O (centres undefined)	none (no result: INS promoter inh)
O=C(Nc1nc(-c2ccncc2)cs1)c1ccc(S(=O)(=O)N2CCOCC2)cc1	none (no result: INS promoter inh)
Clc1ccc2oc3c(Cl)ncnc3c2c1	bCat KO growth 3.0
Cc1ccc(C)c(Cn2c(C(=O)OC(C)C)cc3c2ccn3C)c1	Lmaj promast 94.8
Cc1ccc(C2=N/C(=C/N3CCOCC3)C(=O)O2)cc1	none
O=C(Nc1ccc(Cl)cc1)N1CC=CCC1	INS promoter inh 63
Cc1ccc(N(CCC(=O)O)S(=O)(=O)c2ccccc2)cc1	none (no result: Insulin prom up)
CCOC(=O)c1[nH]c(COC(=O)c2ccccc2NC(=O)c2ccco2)c(C(=O)OCC)c1C	none
c1ccc(CN2CCN(c3nc(-c4ccccc4)nc(-n4ccnc4)n3)CC2)cc1	none (no result: INS promoter inh)
COc1ccc(C(=O)/C=C/c2ccccc2F)c(OC(=O)c2ccc([N+](=O)[O-])cc2)c1	Lmaj promast 91.2 (no result: INS promoter inh)
O=C(OCCNc1nc(-c2ccccc2)nc2ccccc12)c1ccncc1	Lmaj promast 72 (no result: INS promoter inh, HCT116 PTEN-null, bCat KO growth)
CN(C)c1ccc(/C=C(\Cl)c2nc3ccccc3s2)cc1	none
O=C1/C(=N\S(=O)(=O)c2cccs2)C([n+]2ccc(CCCc3ccccc3)cc2)=C([O-])c2ccccc21	none (no result: INS promoter inh, Lmaj promast, HCT116 PTEN-null, Autophagy mod, bCat KO growth)
COCCNC(=O)CS(=O)Cc1nc(-c2ccc(OC)cc2)oc1C (centres undefined)	Autophagy mod active (no result: INS promoter inh)
Cn1cnnc1SCc1ccc(C(=O)N=Nc2c(O)n(Cc3ccc(Cl)cc3)c3ccccc23)cc1	Lmaj promast 99, bCat KO growth 3.8
O=C(CCC(=O)N(CC(=O)NC1CCCCC1)Cc1ccco1)Nc1nccs1	none (no result: INS promoter inh)
Cc1cccc(OCCC(=O)NCC(c2ccccc2)N(C)C)c1 (centres undefined)	none (no result: INS promoter inh)
CC(C)(C)C1CCc2[nH]c3ccccc3c(=O)c2C1 (centres undefined)	Lmaj promast 100
O=C(N/N=C/c1ccc([N+](=O)[O-])s1)c1ccccc1	Lmaj promast 100.2 (no result: HCT116 PTEN-null, bCat KO growth)
CC(C)(O)CCCC(C)(O)c1ccc(C(=O)O)cc1O (centres undefined)	none (no result: INS promoter inh, Lmaj promast, HCT116 PTEN-null, Autophagy mod, bCat KO growth)
O=C(Nc1ccc(F)cc1)C(Sc1nc2ccccc2[nH]1)c1ccccc1 (centres undefined)	HCT116 PTEN-null 2.6, bCat KO growth 2.7
CC(C)c1[nH]nc2c1C(c1cccnc1)C(C#N)=C(N)O2 (centres undefined)	none
Cc1ccc(C(=O)OCC(=O)Nc2ccccc2Sc2ccccc2)cc1C	Lmaj promast 62.4
CCCCN(CC)CCCNC(=S)Nc1ccc2nc(N3CCN(CC)CC3)cc(C)c2c1	Lmaj promast 96.4, Autophagy mod active (no result: INS promoter inh, HCT116 PTEN-null, bCat KO growth)
Cc1ccccc1NC(=O)C(=O)NC(C)CCc1ccccc1 (centres undefined)	none
O=[N+]([O-])c1nn(-c2ccc3c(c2)OCCO3)n(O)c1=Nc1ccccc1	Lmaj promast 97
O=C(COC(=O)c1ccc2c(c1)C(=O)N(c1cccc3ncccc13)C2=O)c1ccc(Cl)cc1	none
COc1ccc(N2CCN(CCCNC(=O)c3cc4sccc4n3C)CC2)cc1	Lmaj promast 81
COc1cccc(-c2nn(-c3ccccc3)cc2/C=C\C(=O)c2cccs2)c1	Lmaj promast 65 (no result: Insulin prom up)
N#CCCn1c(SCC(=O)c2c[nH]c3ccccc23)nc2ccccc21	none (no result: INS promoter inh)
COc1ccc(/C=C\C(=O)c2c(O)ccc3c(C)cc(=O)oc23)cc1OC	Lmaj promast 100
CN(C)CCCNC(=O)/C(=C\C=C\c1ccccc1)NC(=O)c1ccc([N+](=O)[O-])cc1	none (no result: INS promoter inh, Lmaj promast, HCT116 PTEN-null, Autophagy mod, bCat KO growth)
Cc1noc(C)c1S(=O)(=O)N1CCC(C(=O)Nc2ccc(OC(F)(F)F)cc2)CC1	Lmaj promast 100
COc1ccc(N2CCc3c(C)nc4c(OC)cccc4c32)cc1	Lmaj promast 100 (no result: INS promoter inh, HCT116 PTEN-null, bCat KO growth)
NCCCCCc1nnc(SCc2ccc(Cl)cc2Cl)o1	Lmaj promast 100
CCc1nc(N)nc(N)c1-c1ccc(Cl)cc1	none (no result: Insulin prom up)
Cc1nnc(SCC(=O)Nc2cc(-c3cc(C)c(C)cc3C)nn2-c2ccccc2)s1	Lmaj promast 97.1
CCNc1nc(NCC)n2c(SC(C(=O)Nc3cc(Cl)cc(Cl)c3)c3ccccc3)nnc2n1 (centres undefined)	HCT116 PTEN-null 1.2, bCat KO growth 1.2
C=CCN1C(=O)/C(=C/C=C2/N(CC)c3ccc(S(=O)(=O)N(C)C)cc3N2CC)SC1=S	Autophagy mod active (no result: Insulin prom up, INS promoter inh, HCT116 PTEN-null, bCat KO growth)
COc1ccccc1-n1c(=O)c(C#N)c(-c2ccc([N+](=O)[O-])cc2)c2cc(C(=O)c3cc(F)ccc3O)cnc21	none (no result: INS promoter inh, HCT116 PTEN-null, bCat KO growth)
COC(=O)C(C(=O)OC)C(C)C(C(=O)OC)C(=O)OC	none
O=C(CNC(=O)c1ccccn1)N/N=C/c1ccc2c(c1)OCO2	Lmaj promast 63 (no result: HCT116 PTEN-null, bCat KO growth)
CCOc1ccc(Nc2nc(N)c([N+](=O)[O-])c(NCc3ccccc3)n2)cc1	none (no result: INS promoter inh, Lmaj promast, HCT116 PTEN-null, Autophagy mod, bCat KO growth)
CNC(=S)N/N=C/c1ccc(OCC(=O)Nc2c(C)cc(C)cc2C)c(OC)c1	none (no result: INS promoter inh)
Cc1noc(C)c1S(=O)(=O)Nc1ccc(C(=O)N2CCN(c3cccc(Cl)c3)CC2)cc1	none (no result: Insulin prom up)
COc1ccc(-n2c(=O)c3ccccc3n(CC(=O)NC3CCCCC3)c2=O)cc1OC	none (no result: Insulin prom up, INS promoter inh, HCT116 PTEN-null, bCat KO growth)
C=CCn1c(SC/C=C/c2ccccc2)nnc1-c1sc(N)nc1C	none (no result: Insulin prom up)
CC1(C)CC(=O)c2c(O)cc(OCc3ccc(Br)cc3)cc2O1	Lmaj promast 69
O=C(Cn1nc2ccccc2n1)N/N=C/c1cc(Cl)cc([N+](=O)[O-])c1O	none (no result: INS promoter inh, HCT116 PTEN-null, bCat KO growth)
CC(C)Oc1ccc(-c2nc(NCC3CCCO3)c3ccccc3n2)cc1 (centres undefined)	none (no result: INS promoter inh, Lmaj promast, HCT116 PTEN-null, Autophagy mod, bCat KO growth)
COCCn1c(=NC(=O)CSCC(=O)Nc2cc(C)on2)sc2cc(C(=O)OC)ccc21	HCT116 PTEN-null 0.5
N#C/C(=C\c1cc(Cl)ccc1O)C(=O)NC1CCCCC1	none (no result: INS promoter inh)
c1cnc2ccc(C(c3nnnn3C3CCCCC3)N3CCN(C4CCCCC4)CC3)cc2c1 (centres undefined)	Lmaj promast 99, Autophagy mod active (no result: Insulin prom up, HCT116 PTEN-null, bCat KO growth)
Cc1c(NC(=O)C(C)OC(=O)c2ccc(Br)o2)c(=O)n(-c2ccccc2)n1C (centres undefined)	none (no result: INS promoter inh, HCT116 PTEN-null, bCat KO growth)
CC(=O)Oc1ccccc1N1C(=O)c2ccc(C(=O)O)cc2C1=O	none (no result: Insulin prom up, INS promoter inh)

Source: PubChem BioAssay
